Assay outcomes: PubChem, several laboratories
Rows were chosen to be rich in hits. Some 4.1% of all compounds tested hit in one or more screens of this group.
hcDAF-12 act: H. contortus DAF-12 nuclear receptor activators, primary screen, cell-based, luminescence, HEK293, lit1-tk-luc reporter; HEK293 hcDAF-12 lit1-tk-luc reporter; 0% DMSO, 100% Δ7-dafachronic acid; activation, % at 6.8 µM; 1.4% of 370,000 active;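 active = activation above the mean of all tested compounds plus 3 SD, cut at about 5.5% in these data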
PolyA inhibitor: polyadenylation inhibitors in yeast reporter cells, primary screen, luminescence, S. cerevisiae; AID 1875, 2009; 0.02% of 300,000 active; activity score, % at 12 µM; S. cerevisiae SKY197-pL101 polyadenylation reporter, beta-gal luminescence; efflux-impaired pdr1/pdr3 knockout yeast; score 100 = 6 SD above DMSO;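 active = lowest replicate activity score at least 50, where 100 means six control SD above control mean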;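 also: yeast exposed to compound for 9 h at 30 °C; higher score means more reporter readthrough which indicates perturbed polyadenylation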
ssDAF12 agonist: S. stercoralis DAF-12 nuclear receptor activators, primary screen, cell-based, luminescence, HEK293, GRIP1 co-expression, lit1-tk-luc; Nuclear hormone receptor DAF-12 (Strongyloides stercoralis); HEK293 ssDAF-12/GRIP1 lit1-tk-luc reporter; % of 3 µM dafachronic acid response; activation, % at 6.8 µM; 1% of 370,000 active; AID 652126, 2013;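 active = activation above the mean over all tested compounds plus 3 SD, cut at about 0.9% in these data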
DAX1 inh-1: DAX1 (NR0B1) inhibitors, primary screen, cell-based, HEK293, Gal4-DAX1, luciferase luminescence | Nuclear receptor subfamily 0 group B member 1 (Homo sapiens), P51843 | HEK293 Gal4-DAX1 luciferase reporter | inhibition, % at 6.75 µM | 0.99% of 340,000 active | AID 504766, 2011;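 active = inhibition above the mean over all tested compounds plus 3 SD, cut at about 4.2% in these data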;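 also: inhibition shows as a rise in luminescence from relieved DAX1 repression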
DAX1 inh-2: DAX1 (NR0B1) inhibitors on StAR promoter, primary screen, cell-based, luminescence, SF-1 (NR5A1), full-length DAX-1 | HEK293T StAR-luciferase reporter, SF-1/DAX-1 repression relief | inhibition, % at 6.8 µM | 1.1% of 370,000 active | AID 652010, 2013;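 active = inhibition above the mean over all tested compounds plus 3 SD, cut at about 3.6% in these data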;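 also: higher inhibition means more luminescence from relief of DAX-1 repression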
hgDAF12 agonist: H. glycines DAF-12 receptor agonists, primary screen, cell-based, luminescence, HEK293, GAL4 fusion, UAS-luciferase. activation, % at 6.8 µM. HEK293 GAL4-hgDAF12 UAS-luciferase reporter, agonist luminescence; normalized to butyrate control. Nuclear hormone receptor DAF-12 (Heterodera glycines), GAL4 fusion. 1.8% of 370,000 active;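 active = activation above a cutoff set at the mean of all screened compounds plus 3 SD, cut at about 10% in these data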
LXRb hcDAF ctr: LXR agonists, Gal4 luciferase reporter, confirmation, counter-screen for hcDAF-12 agonist project, cell-based, luminescence, HEK293, H. contortus campaign; shares compounds with hcDAF-12 act; HEK293 Gal4-LXR tk-luc reporter, 24 h; normalized: DMSO 0%, positive control 100%; activation, % at 6.8 µM; 3,400 tested, under 10 active; AID 743027, 2013;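 active = mean percent activation of the reporter above a cutoff set as the average over tested compounds plus their standard deviation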
Target sequence (P55055 whole entry, looked up, the tested form may be a part): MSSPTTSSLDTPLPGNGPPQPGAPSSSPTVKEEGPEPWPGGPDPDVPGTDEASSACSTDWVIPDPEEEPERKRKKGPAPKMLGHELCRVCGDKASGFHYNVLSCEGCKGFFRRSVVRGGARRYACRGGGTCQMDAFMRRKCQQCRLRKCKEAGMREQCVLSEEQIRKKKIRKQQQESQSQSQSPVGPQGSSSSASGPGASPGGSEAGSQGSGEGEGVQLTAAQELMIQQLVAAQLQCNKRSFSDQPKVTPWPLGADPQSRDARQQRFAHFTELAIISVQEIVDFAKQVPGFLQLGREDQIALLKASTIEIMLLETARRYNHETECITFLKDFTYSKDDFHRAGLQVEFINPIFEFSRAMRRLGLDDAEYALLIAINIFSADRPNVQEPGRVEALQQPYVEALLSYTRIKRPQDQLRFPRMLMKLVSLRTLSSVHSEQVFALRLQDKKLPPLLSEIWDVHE
hcDAF12 conf: H. contortus DAF-12 receptor agonists, confirmation, cell-based, luminescence, HEK293, lit1-tk-luc, triplicate. shares compounds with hcDAF-12 act. 61% of 3,400 active. activation, % at 6.8 µM. HEK293 hcDAF-12 lit1-tk-luc reporter; % of Δ7-dafachronic acid response;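 active = mean activation across triplicate tests above the threshold derived from the earlier primary screen, cut at about 5.5% in these data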
Of the large screens only hits and unclear results are named; the others gave an inactive call (follow-up assays come after a bar, where shown).

O=C1CSC(c2cccc([N+](=O)[O-])c2)N1c1ccccc1F (centres undefined)	none
CCOC(=O)[C@]12CCCC3=C1N(CCC3)C(=O)[C@@H](CC(=O)N1CCN(C(=O)C3CC3)CC1)C2	none (no result: PolyA inhibitor, DAX1 inh-1)
CC(C)Sc1nc2c([nH]c3ccccc32)c(=O)n1C	hcDAF-12 act 11, ssDAF12 agonist 1.0 | LXRb hcDAF ctr inactive | hcDAF12 conf 7.1
COc1ccc(CNCc2cc3c(cc2[N+](=O)[O-])OCO3)cc1	hcDAF-12 act 9.4 | LXRb hcDAF ctr inactive | hcDAF12 conf inactive
COC(=O)c1ccc(CSc2nnc(C)n2N)o1	hcDAF-12 act 14.9 | LXRb hcDAF ctr inactive | hcDAF12 conf inactive
CCN(C(=O)C1CCN(c2ncccn2)CC1)c1ccccc1	none (no result: PolyA inhibitor, DAX1 inh-1)
O=S(=O)(c1cccs1)N1CCCc2nc(-c3ccc(F)cc3)ccc21	none (no result: PolyA inhibitor, DAX1 inh-1)
S=C1NCCOc2ccccc21	none (no result: PolyA inhibitor, DAX1 inh-1)
C=CCN1CC(COc2ccc(OC)cc2)OCCS1(=O)=O (centres undefined)	none (no result: PolyA inhibitor, DAX1 inh-1)
COc1ccc(C(=O)Nc2nnc(-c3cccs3)s2)cc1	hcDAF-12 act 6.8, ssDAF12 agonist 1.3 | LXRb hcDAF ctr inactive | hcDAF12 conf 17
O=C(Nc1ccc(Cl)cc1Cl)c1ccc2ncsc2c1	none
COC(=O)[C@]12C[C@H](CC(=O)NCC34CC5CC(CC(C5)C3)C4)C(=O)N(Cc3ccccc3)C1=C[C@H](C1CCCC1)O[C@@H]2C	none (no result: PolyA inhibitor, DAX1 inh-1)
CNc1c2cccc(C)c2nc2c(C(=O)NCCN(C)C)cccc12	hcDAF-12 act 38, ssDAF12 agonist 4.1 (no result: PolyA inhibitor) | LXRb hcDAF ctr inactive | hcDAF12 conf inactive
OCC1COC(c2ccccc2)=N1 (centres undefined)	none (no result: PolyA inhibitor, DAX1 inh-1)
Cc1cccc(OCc2n[nH]c(=S)n2-c2ccccc2)c1	none
Cn1c(SCC2CCCO2)nnc1-c1ccncc1 (centres undefined)	none
Cc1sc2ncnc(N[C@@H](Cc3c[nH]c4ccccc34)C(=O)O)c2c1C	hcDAF-12 act 7.0 | LXRb hcDAF ctr inactive | hcDAF12 conf 5.7
CC(C)(CO)CNC1CCCN(C2Cc3ccccc3C2)C1 (centres undefined)	none
COc1ccc(OCCOC(=O)CNC(=O)c2ccc(Cl)cc2Cl)cc1	none
Cn1c(=O)c2c(nc(SCCN3CCOCC3)n2Cc2ccc(F)cc2)n(C)c1=O	hcDAF-12 act 7.8, DAX1 inh-1 4.4 | LXRb hcDAF ctr inactive | hcDAF12 conf 7.5
Cc1nc(NC(=O)c2cccnc2Cl)sc1C	hcDAF-12 act 8.5 | LXRb hcDAF ctr inactive | hcDAF12 conf inactive
CCc1cc2c(N[C@@H](Cc3c[nH]c4ccccc34)C(=O)O)ncnc2s1	hcDAF-12 act 8.0 | LXRb hcDAF ctr inactive | hcDAF12 conf inactive
